The values below come from PubChem BioAssay AID631 (The Scripps Research Institute Molecular Screening Center, 2007).

Each structure is given as a SMILES string. Hit rate of the full screen: of about 200,000 compounds, about 810 (0.41%) were called active. Rule as the data show it: active = activation above about 19%; inactive = the rest. The full list was thinned out, with actives kept by preference.

This experiment deals with Peroxisome proliferator-activated receptor gamma (Homo sapiens) (UniProt P37231). Kind of experiment: PPARgamma agonists recruiting SRC-1 coactivator, primary screen, biochemical (AID 631).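 Also: 0% = DMSO and 100% = reference agonist.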 The following applies: PPARgamma-SRC-1 coactivator recruitment biochemical assay; at 8 µM; active compounds read high.
Chain of Peroxisome proliferator-activated receptor gamma (Homo sapiens) (P37231 whole entry, looked up): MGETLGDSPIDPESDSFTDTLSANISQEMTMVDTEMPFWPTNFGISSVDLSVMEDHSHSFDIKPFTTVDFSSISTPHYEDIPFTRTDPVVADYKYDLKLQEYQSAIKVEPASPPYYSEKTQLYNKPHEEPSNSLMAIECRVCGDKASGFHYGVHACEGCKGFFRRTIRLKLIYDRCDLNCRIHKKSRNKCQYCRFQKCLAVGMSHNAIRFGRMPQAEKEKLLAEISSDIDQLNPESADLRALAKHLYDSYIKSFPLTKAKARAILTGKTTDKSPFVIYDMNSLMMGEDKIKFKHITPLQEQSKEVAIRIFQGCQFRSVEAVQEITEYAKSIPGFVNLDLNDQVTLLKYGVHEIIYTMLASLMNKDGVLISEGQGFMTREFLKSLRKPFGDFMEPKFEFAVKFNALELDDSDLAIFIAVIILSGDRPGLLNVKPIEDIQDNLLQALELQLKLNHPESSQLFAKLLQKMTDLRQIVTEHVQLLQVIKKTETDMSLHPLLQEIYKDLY
Turning to `Cn1c(CO)cnc1SCc1ccccc1`, the activation is 6.4% (inactive).
Next, `COc1cc(C2C(C(=O)c3ccc(C)o3)=C(O)C(=O)N2CCc2ccccc2)ccc1O` (configuration not stated): 4.9% (inactive).
Next, `COCC1CCCN(Cc2nc(-c3ccc4c(c3)OCO4)no2)C1` (configuration not stated): 10.9% (inactive); `CC(=O)c1ccc(-n2nnnc2SCC(=O)N2CCN(C(=O)c3ccco3)CC2)cc1`: 0.3% (inactive).
Next, `CCCOc1ccc(C2C(C(=O)c3ccc(C)o3)=C(O)C(=O)N2CCCn2ccnc2)cc1` (configuration not stated): 25.1% (active); `CC/C(=N\NC(=O)c1ccccc1Cl)c1ccc(Br)s1`: 4.2% (inactive); `CCN(CC)CCCNC(=O)CCc1ccccc1`: 3.3% (inactive).
As for `COc1ccc(NS(=O)(=O)c2cc(NC(=O)CC(=O)c3ccc([N+](=O)[O-])cc3)ccc2C)cc1`, the activation is 2.2% (inactive).
In the case of `CCN(CC)CCCNC(=O)c1cc(-c2cccc(Cl)c2)on1`, the activation is 3.6% (inactive).
For the molecule `Cc1cn(C)c(=O)n(C)c1=O`, the activation is 3.8% (inactive).
Under `Cc1ccccc1-c1n[nH]c(=S)n1/N=C/c1ccc(-c2ccccc2Br)o1` stands 32.5% (active); under `C/C(=N\Nc1nc(N2CCOCC2)nc(N2CCOCC2)n1)c1ccc([N+](=O)[O-])cc1`, 1.7% (inactive).
Under `C/C(=N\NC(=O)OC(C)(C)C)c1ccc[nH]1` stands -0.7% (inactive); under `COc1cc(NC(=O)COC(=O)c2cnc(C)cn2)c(C)cc1[N+](=O)[O-]`, -1% (inactive).
For the molecule `Cc1n[nH]c(=O)nc1N/N=C/c1cccs1`, the activation was 22.1% (active).
Consider `Clc1ccc(N/N=C/c2cccs2)nn1`, for which the activation is 4.4% (inactive).
Under `Cc1cc(Nc2ccccc2)n(C(=O)c2ccc(N)cc2)n1` stands 3.5% (inactive).
Under `O=C1CN(C(=O)COC(=O)c2cnc(Cl)c(Cl)c2)c2ccccc2N1` stands 8.3% (inactive); under `CC(C)CC(CC(C)C)=NNC(=O)c1ccc(CSc2nncn2C)cc1`, 9.8% (inactive); under `CCOC(=O)N1CCC(NC(=O)COc2cc(=O)n(C)c3ccccc23)CC1`, -0.7% (inactive).
With `O=c1c2sccc2nc(SCc2cc(=O)n3ccccc3n2)n1-c1ccc(Br)cc1`, the activation is 3% (inactive).
Take `CCOC(=O)C1CCN(C(=O)Cn2cc(C#N)c3ccccc32)CC1`: the activation is -2.2% (inactive).
On to `COc1ccc(-c2nnco2)cc1OC`, for which the activation was -4% (inactive).
Under `CS(=O)(=O)N(CC(=O)NC1CCCC1)Cc1ccc(F)cc1` stands 6.9% (inactive); under `COc1cccc2c1CCC(NC(C)=O)C2=O` (configuration not stated), 0.5% (inactive); under `Cc1cc(C)c2nc(N3CCCC3)c(C#N)cc2c1`, 3.7% (inactive).
Next, `CC(C)N(C(=O)Cn1cc(SCC(=O)N2CCCC2)c2ccccc21)C(C)C`: 5.8% (inactive); `CCc1ccc(-n2c(SCc3cc(=O)n4cc(Br)ccc4n3)nc3[nH]ncc3c2=O)cc1`: 23.4% (active).
Under `CCOC(=O)CNC(=O)N1c2ccccc2Sc2ccccc21` stands 8.4% (inactive); under `COc1ccc(C2c3[nH]c4ccccc4c3CCN2CCCn2cccn2)cc1C` (configuration not stated), -5% (inactive).
Turning to `COc1ccc(/C=C/C2=CC(C)(C)NC(=S)N2)c(OC)c1`, the activation is -5.6% (inactive).
Next, `CCn1c(SCC(=O)Nc2cccc(F)c2)nnc1-c1cc2cc(Br)ccc2o1`: 24.4% (active); `COc1ccc2c(Cl)c(C(=O)NCc3ccco3)sc2c1`: -0.6% (inactive).
Take `COC(=O)c1[nH]c2ccc(Br)cc2c1NC(=O)Oc1ccccc1`: the activation is 20.2% (active).
Next, `CCOc1ccc(CCNC(=O)CSc2cc(=O)n(C)c3ccc(Cl)cc23)cc1OCC`: 12% (inactive); `COc1cccc(C2SCC(=O)N2c2cccc(C)c2)c1OC` (configuration not stated): 2.3% (inactive).
Under `COc1cccc(CNC(=O)Cc2csc(Nc3nc(=S)[nH]c4ccccc34)n2)c1` stands -3.6% (inactive).
In the case of `COC(=O)C[n+]1cccc2ccccc21`, the activation was 4.1% (inactive).
On to `CCCn1c(=S)[nH]c2ccc(C(F)(F)F)cc21`, for which the activation was 7.7% (inactive).
Turning to `Cc1ccc(NC(=O)CSCC(=O)NC2CCCCC2)cc1`, the activation is 6.7% (inactive).
Turning to `Cc1cccc(OCc2ccc(C(=O)Nc3ccc(F)cc3)cc2)c1`, the activation was 8.1% (inactive).
Next, `Cc1ccc(NC(=O)CC2C(=O)N(Cc3ccccc3)C(=S)N2NC(=O)c2cccc(F)c2)c(C)c1` (configuration not stated): -0.5% (inactive).
On to `O=C(NCCOc1ccccc1F)Nc1ccc(Br)cc1`, for which the activation is 3.6% (inactive).
On to `Cc1ccc(-c2csc(SCC(=O)Nc3cc(C)on3)n2)cc1`, for which the activation was -4% (inactive).
Under `COc1ccc(C(=O)OCC(=O)NCC2CCCO2)cc1[N+](=O)[O-]` (configuration not stated) stands 15% (inactive); under `CCOC(=O)Cc1cc(=O)[nH]c(=O)[nH]1`, 1.2% (inactive).
With `COc1ccccc1CCNC(=O)CSc1nnc2ccc(-c3cccnc3)nn12`, the activation is 4.1% (inactive).
Under `Cc1cc(C)c2c(c1)cc(C)c1nnc(SCC(=O)Nc3cc(C)on3)n12` stands 22.2% (active).
Take `CCOC(=O)c1ccccc1C(=O)N1CCOCCOCCOCC1`: the activation is -0.2% (inactive).
Turning to `COC(=O)c1c(C)[nH]c(C)c1-c1ccc([N+](=O)[O-])cc1`, the activation was -0.7% (inactive).
Under `COc1ccc(C2/C(=C(/O)c3ccccc3)C(=O)C(=O)N2c2ncccn2)cc1OC` (configuration not stated) stands 8.9% (inactive).
Under `O=C(CSc1nc2c(cnn2-c2ccc(F)cc2)c(=O)[nH]1)N1CCCCCC1` stands 1.2% (inactive); under `Cn1c(-c2sc3cc(C(F)(F)F)cnc3c2-c2ccccc2)n[nH]c1=S`, 36.3% (active); under `COC(=O)CSc1nccc(-c2cccs2)n1`, 4.8% (inactive).
Next, `COc1ccc(Cl)cc1C(=O)NCc1cn(C)nc1C`: 0.6% (inactive); `COc1ccc(-c2ccc(CCC(=O)O)n2NC(=O)c2ccc(C(C)(C)C)cc2)cc1`: 4.4% (inactive); `CCn1c(=O)cc(SCC(=O)NCc2ccc3c(c2)OCO3)c2ccccc21`: 21.9% (active).
`COc1ccc2c(Cl)c(-c3nnco3)sc2c1`: the activation was 24.2% (active).
Take `COc1cc2c(cc1OC)C(=O)NCC(C)(C)O2`: the activation is 9.4% (inactive).
Next, `Cc1cc(C(F)(F)F)n2ncc(-c3ccccc3)c2n1`: -0.8% (inactive); `O=c1c2ccccc2c(-c2ccccc2)nn1Cc1ccccc1`: 1% (inactive).
Under `COC(=O)NNC1=CC(=O)CC(C)(C)C1` stands 5.4% (inactive).
Under `Cc1cc(NC(=O)CSc2nnc(Nc3ccccc3F)s2)no1` stands -0.2% (inactive).
For `OCC1(CCc2ccccc2)CCN(Cc2ccc3nsnc3c2)CC1`, the activation is 35.7% (active).
Next, `COC(=O)c1[nH]c2ccccc2c1NC(=O)CN1CCCc2ccccc21`: 0.3% (inactive).
`C=CCn1c(-c2sc(-c3ccccc3)nc2C)n[nH]c1=S`: the activation was 0.8% (inactive).
Under `Cc1ccc(Nc2ccccc2N)cc1` stands 7.5% (inactive); under `O=C(/C=C/c1cnc2ccccc2n1)NC1CCCCCC1`, -0.4% (inactive); under `Cc1cc(-c2ccc(/C=N/n3cnnc3)o2)c([N+](=O)[O-])cc1C`, -9.4% (inactive).
Next, `COc1cccc(CNC(=O)CCC2CCCN(C(=O)c3ccoc3C)C2)c1` (configuration not stated): 11.7% (inactive).
As for `CCc1nc2ccccc2c(C(=O)OC2CCCCC2=O)c1C` (configuration not stated), the activation was 12.2% (inactive).
Turning to `N#Cc1c(C(F)(F)F)cc(-c2ccc(Cl)cc2)nc1SCC(=O)O`, the activation was 3.2% (inactive).
With `CCOC(=O)CC(=O)CSc1nc(-c2ccccc2)cc(-c2ccc(Cl)cc2)c1C#N`, the activation was 22.2% (active).
Next, `Cc1cccc(-c2ncc(CN3CCC(CO)(CCCc4ccccc4)CC3)cn2)c1`: 5.8% (inactive).
Under `Cc1c(Cc2ccccc2)c(=O)oc2cc(OCC(N)=O)ccc12` stands -0.5% (inactive); under `COc1cc(CNC2CCCC2)c(Br)cc1OCc1ccccc1`, 1.4% (inactive); under `COc1ccc(C(=O)C[n+]2ccc(C)cc2)cc1`, 0.2% (inactive).
For `NC(=O)CSc1oc(-c2cccs2)nc1S(=O)(=O)c1ccccc1`, the activation is 20.3% (active).
Under `Cn1c(SCC(=O)Nc2ccc(Br)cc2F)nnc1-c1ccco1` stands 0.1% (inactive).
`Cc1ccc(C(=O)Oc2coc(CSc3nnc(NC(=O)c4cccs4)s3)cc2=O)cc1C`: the activation is -0.6% (inactive).
Next, `CCSc1nc(-c2ccc(OC)cc2)cc(-c2ccc(OC)cc2)c1C#N`: -1.5% (inactive); `COc1ccc(OC)c(-c2csc(NC(=O)C3=NNC(=O)CC3)n2)c1`: -3.7% (inactive).
Next, `O=C(Nn1cnc2ccccc2c1=O)c1ccccc1`: 12.8% (inactive).
With `CCOc1ccc(S(=O)(=O)Nc2ccncc2)c(C)c1C`, the activation is 7.6% (inactive).
As to `Cc1cccc(OCc2nnc(SCC(=O)N3CCN(C(=O)c4ccco4)CC3)n2C)c1C`, the activation was 5.6% (inactive).
As to `Cc1cccc(NC(=O)c2cc([N+](=O)[O-])ccc2N2CCN(C)CC2)c1`, the activation is 10.3% (inactive).
Next, `COc1ccc(/C(O)=C2\C(=O)C(=O)N(Cc3ccco3)C2c2ccc(OC)cc2OC)cc1` (configuration not stated): 2% (inactive).
In the case of `CCOc1cnc(-c2c(-c3ccccc3Cl)noc2C)o1`, the activation is 9.5% (inactive).
Turning to `CN(C)c1ccc(N/C=C/C(=O)C(F)(F)F)cc1`, the activation is 31.5% (active).
`COc1cc(OC)c(C2=NOC(C(=O)Nc3c(C)n(C)n(-c4ccccc4)c3=O)C2)cc1Cl` (configuration not stated): the activation is 3.3% (inactive).
Next, `C=C(C)CNC(=S)N/N=C/c1ccccc1OCC(=O)O`: 4.6% (inactive); `O=C(O)Cc1sc(-c2ccccc2)nc1-c1cccs1`: 28.9% (active).
Regarding `C=CCNC(=O)CSc1nc2sc(C)c(C)c2c(=O)[nH]1`, the activation was 1.1% (inactive).
Next, `CCN1CC(CN(C)Cc2nc(-c3ccc(Cl)cc3)no2)CC1=O` (configuration not stated): -3.9% (inactive).
Under `COc1cccc(NC(=S)NCc2ccco2)c1` stands -2.7% (inactive); under `COc1cc(C(=O)NCc2nnc(SCC(=O)Nc3nc4ccc(C)cc4s3)o2)cc(OC)c1OC`, 4.6% (inactive); under `COC(=O)c1cccnc1NC(=S)NC(C)C`, 5.1% (inactive).
